Among the data in PubChem BioAssay (NCI) are growth values, retold here.

Compounds without any hit were thinned out: in the full panel of roughly 83,000, 20% have a hit.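 Growth was measured after 48 h exposure to one concentration of compound in 96-well plates. Values under 10 count as active.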 Unmarked numbers belong to inactive results. The source made the active and inactive calls.

Some test systems named below: NCI-H23 lung; NCI-H226 lung; NCI-H322M lung; HOP-62 NSCLC; NCI-H460 lung; NCI-H522 lung; A549/ATCC NSCLC; 786-0 renal; COLO 205 colon; DU-145 prostate; K-562 leukemia; MALME-3M melanoma; MDA-MB-231 breast; SF-268 CNS; SF-295 CNS; SF-539 CNS; UACC-257 melanoma; M14 melanoma; RXF 393 renal.
Holding throughout (test): NCI-60 one-dose screen, 48 h (100 = growth as untreated, 0 = no growth, -100 = all killed)
What all share (settings): 10 µM unless noted

As to `COc1cc2c(cc1OC)C(=O)OC2`, the growth is 118% in the assay with NCI-H23 lung; 93.4% with NCI-H226 lung; 116% in the assay on NCI-H322M lung; 113% in the assay with HOP-62 NSCLC; 110% in the assay on NCI-H460 lung; 111% in the assay with NCI-H522 lung. Also, the growth in the assay with A549/ATCC NSCLC was 104%; in the assay on 786-0 renal, 114%; with COLO 205 colon, 134%; in the assay with DU-145 prostate it was 109%; in the assay on K-562 leukemia it was 118%; with MALME-3M melanoma, 124%. The growth in the assay on MDA-MB-231 breast was 102%; in the assay with SF-268 CNS, 100%; in the assay with SF-295 CNS it was 102%; with SF-539 CNS, 97%; in the assay with UACC-257 melanoma, 13.3%; with M14 melanoma, 119%.

In the case of `O=C1OC(c2ccc(-c3ccccc3)cc2)=C/C1=C/c1c(Cl)cccc1Cl`, the growth with NCI-H23 lung is 94.7%; with NCI-H226 lung, 84.1%; with NCI-H322M lung it was 85.7%; in the assay on HOP-62 NSCLC it was 76%; in the assay on NCI-H460 lung it was 99.4%; in the assay on NCI-H522 lung it was 89.3%. Further, the growth in the assay with A549/ATCC NSCLC was 11%; in the assay with COLO 205 colon it was 103%; with DU-145 prostate, 96.3%; in the assay on K-562 leukemia, 89.5%; with MALME-3M melanoma it was 64%; with MDA-MB-231 breast it was 95.9%. The growth with SF-268 CNS is 96.7%; in the assay on SF-539 CNS it was 102%; with UACC-257 melanoma, -33.6% (active); in the assay with M14 melanoma it was 105%.

For the compound `COc1ccc(C(=O)c2cc(C)c(OC)c(C)c2)cc1OC(=O)CCl`, the growth is 29.1% in the assay on NCI-H23 lung; 52.8% with NCI-H226 lung; 42.7% in the assay on NCI-H322M lung; 17.8% in the assay with HOP-62 NSCLC; 6.67% (active) in the assay on NCI-H460 lung; -40.2% (active) with NCI-H522 lung. In addition, the growth with A549/ATCC NSCLC is 14.6%; in the assay on 786-0 renal it was 16.2%; with COLO 205 colon, 9.62% (active); in the assay with DU-145 prostate, 9.37% (active); with K-562 leukemia, 4.66% (active); in the assay with MALME-3M melanoma it was 63.1%. The growth with MDA-MB-231 breast was 22.9%; with RXF 393 renal, 37.7%; in the assay on SF-268 CNS, 27.6%; in the assay on SF-295 CNS it was 11.8%; in the assay with SF-539 CNS it was -26.1% (active); with UACC-257 melanoma, 56.8%. In addition, in the assay on M14 melanoma, the growth is 0.344% (active).

In the case of `C=C1NC(=O)C(C(C)CC)NC(=O)C2CSCC(NC(=O)CCC(=O)O)C(=O)NC(Cc3ccccc3)C(=O)NC(C)C(=O)NC(CC(C)CC)C(=O)NC(C(=O)NC(Cc3ccccc3)C(=O)N3CCCC3C(=O)N2)C(C)OC(=O)C(CO)NC(=O)C(C(O)COC)N(C)C(=O)C(C(C)C)NC(=O)C(CC(C)CC)NC1=O` (centres undefined), the growth in the assay with NCI-H23 lung is 38.6% [6 µM]; with NCI-H226 lung, 56.8% [6 µM]; in the assay with NCI-H322M lung it was 39.8% [6 µM]; in the assay on HOP-62 NSCLC it was 17.3% [6 µM]; with NCI-H460 lung, -4.11% [6 µM] (active); in the assay with NCI-H522 lung, -19.3% [6 µM] (active). Moreover, the growth is 10.9% [6 µM] in the assay on A549/ATCC NSCLC; -44.7% [6 µM] (active) with COLO 205 colon; 9.63% [6 µM] (active) in the assay with DU-145 prostate; 9.39% [6 µM] (active) in the assay on K-562 leukemia; 55.3% [6 µM] in the assay on MALME-3M melanoma; 35.1% [6 µM] with MDA-MB-231 breast. Besides, the growth with RXF 393 renal was 21.6% [6 µM]; in the assay with SF-268 CNS it was 25.5% [6 µM]; in the assay with SF-295 CNS, 14.9% [6 µM]; in the assay with SF-539 CNS, -6.71% [6 µM] (active); with UACC-257 melanoma, 30.1% [6 µM]; in the assay with M14 melanoma it was 5.52% [6 µM] (active).

Consider `c1ccc(C(CC2=NCCCN2)c2ccccc2)cc1`, for which the growth with NCI-H23 lung was 99.6%; with NCI-H226 lung, 98%; with NCI-H322M lung it was 99.7%; in the assay with HOP-62 NSCLC, 94.1%; in the assay with NCI-H460 lung, 102%; with NCI-H522 lung it was 90.9%. For the same compound, the growth in the assay with A549/ATCC NSCLC was 91.7%; in the assay on 786-0 renal it was 107%; in the assay with COLO 205 colon it was 102%; in the assay on DU-145 prostate it was 102%; in the assay with K-562 leukemia, 107%; in the assay on MALME-3M melanoma it was 93.2%. Besides, the growth in the assay on MDA-MB-231 breast is 88.6%; in the assay on RXF 393 renal, 113%; with SF-268 CNS, 100%; in the assay on SF-539 CNS it was 88%; with UACC-257 melanoma, 97.7%; in the assay on M14 melanoma it was 92.5%.

As for `Nc1ccc(N(O)/C=C2\C=CC=CC2=O)cc1N`, the growth is 82.7% in the assay with NCI-H23 lung; 103% in the assay on NCI-H226 lung; 110% in the assay with NCI-H322M lung; 95.7% in the assay on HOP-62 NSCLC; 119% in the assay on NCI-H460 lung; 72.7% in the assay with NCI-H522 lung. The growth in the assay on A549/ATCC NSCLC was 94.4%; in the assay with 786-0 renal, 92.3%; in the assay with COLO 205 colon, 114%; in the assay with DU-145 prostate, 121%; with K-562 leukemia, 93.5%; with MALME-3M melanoma, 101%. Also, the growth is 85.9% in the assay on MDA-MB-231 breast; 98.2% in the assay on RXF 393 renal; 107% in the assay on SF-268 CNS; 112% in the assay on SF-295 CNS; 101% in the assay on SF-539 CNS; 98.7% in the assay on UACC-257 melanoma. In addition, the growth in the assay on M14 melanoma was 101%.

`Cc1ccc(-c2cnc3sc4ccc(Cl)cc4n23)cc1`: the growth with NCI-H23 lung is 89.7%; in the assay on NCI-H226 lung, 74.6%; with NCI-H322M lung, 93.4%; in the assay on HOP-62 NSCLC, 80.3%; in the assay with NCI-H460 lung it was 104%; with NCI-H522 lung, 78.1%. The growth is 112% with A549/ATCC NSCLC; 109% in the assay on 786-0 renal; 96.8% with COLO 205 colon; 101% in the assay with DU-145 prostate; 110% in the assay on K-562 leukemia; 110% in the assay on MALME-3M melanoma. For the same compound, the growth was 85% with MDA-MB-231 breast; 104% in the assay with RXF 393 renal; 98.5% in the assay on SF-268 CNS; 94.4% with SF-539 CNS; 112% in the assay with UACC-257 melanoma; 100% in the assay on M14 melanoma.

`CCc1ccc(Nc2cc(C)c3ccc(O)cc3n2)cc1`: the growth is 90.4% in the assay with NCI-H23 lung; 76.7% in the assay with NCI-H226 lung; 82.9% in the assay on NCI-H322M lung; 88% in the assay with HOP-62 NSCLC; 64.3% in the assay with NCI-H460 lung; 92.2% in the assay on NCI-H522 lung. Moreover, the growth in the assay with A549/ATCC NSCLC is 85%; in the assay on 786-0 renal, 68.1%; with COLO 205 colon, -81.3% (active); in the assay on DU-145 prostate, 94.8%; with K-562 leukemia it was 20.3%; in the assay on MALME-3M melanoma, 17.5%. Further, the growth in the assay on MDA-MB-231 breast is 31.1%; in the assay with RXF 393 renal, 52.6%; in the assay on SF-268 CNS, 68.1%; with SF-539 CNS, 89.1%; in the assay with UACC-257 melanoma, 39.4%; in the assay with M14 melanoma, 45.4%.
